Screening data (PubChem BioAssay)
Tau fibril ThT = inhibitors of human tau fibril formation, thioflavin T binding | P10636 | recombinant tau K18 P301L, heparin-induced fibrillization, ThT fluorescence | Potency, µM (series often up to 57.4 µM), without a hit: at the top dose activity, negative = inhibition, most hits filed as inhibitors | 2.1% of 270,000 active; also: potency is read from the fitted curve at half-maximal effect; nearly all actives have a fitted effect of over 55% in size
Target sequence (P10636 561-689 P618L limits assumed): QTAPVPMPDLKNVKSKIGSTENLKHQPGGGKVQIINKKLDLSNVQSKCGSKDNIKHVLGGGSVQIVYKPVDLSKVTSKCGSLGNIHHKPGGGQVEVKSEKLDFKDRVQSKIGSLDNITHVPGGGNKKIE
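Fibril formation assay: tau K18 P301L at 15 uM with trace Alexa 594 label, heparin inducer 20 uM, pH 7 sodium acetate buffer, 37 C for 6 hr; endpoint ThT signal.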
Tau fibril FP = inhibitors of human tau fibril formation; 0.39% of 280,000 active; AID 1468; Potency, µM (doses to about 57.7 µM), without a hit: at the top dose activity, negative = inhibition, hits mostly inhibitors; K18 P301L tau heparin fibrillization, Alexa594 FP, 6 h; P10636; also: potency is read from the fitted curve at half-maximal effect; nearly all actives have a fitted effect of over 55% in size
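Human tau K18 […] P301L fragment, 15 uM unlabeled plus 0.24 uM Alexa 594-labeled tau (final), with compound and 20 uM heparin in 100 mM sodium acetate pH 7; 6 hr at 37 C, then Alexa 594 FP read.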
Sfp inh = Sfp phosphopantetheinyl transferase inhibition | Biochemical Sfp PPTase activity, qHTS | 3.5% of 310,000 active | Potency, µM, for inactives: largest response in the series, negative = inhibition, actives largely listed as inhibitors;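 also: the enzyme is Sfp with the accession as filed and its product quenches rhodamine fluorescence; potency is read from the fitted curve at half-maximal effect; 0% = enzyme reaction without inhibitor and -100% = no enzyme wells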
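Compounds were incubated with enzyme (final 15 nM) for 15 min at room temperature before substrate addition started the reaction. Fluorescence at 525 nm excitation, 598 nm emission was recorded immediately and after 30 minutes.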
KDM4E inh = JMJD2E (human) inhibition; B2RXH2; JMJD2E catalytic domain, FDH-coupled NADH fluorescence (FDH is formaldehyde dehydrogenase); Potency, µM (top dose mostly 57.1 µM), inactives show top-dose activity change, negative = inhibition, usual class: inhibitors; 1.6% of 230,000 active; AID 2147; active = well fitted inhibition curve with a large enough effect, not every such curve was filed as active; inconclusive = small, poorly fitted or top-dose-only effect, or another doubt; inactive = no such curve, though single readings can be large or run the other way;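 also: potency is read from the fitted curve at half-maximal effect; 0% = wells with enzyme and -100% = buffer wells without enzyme; nearly all actives have a fitted effect of over 50% in size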
Target sequence (B2RXH2 1-337 limits assumed): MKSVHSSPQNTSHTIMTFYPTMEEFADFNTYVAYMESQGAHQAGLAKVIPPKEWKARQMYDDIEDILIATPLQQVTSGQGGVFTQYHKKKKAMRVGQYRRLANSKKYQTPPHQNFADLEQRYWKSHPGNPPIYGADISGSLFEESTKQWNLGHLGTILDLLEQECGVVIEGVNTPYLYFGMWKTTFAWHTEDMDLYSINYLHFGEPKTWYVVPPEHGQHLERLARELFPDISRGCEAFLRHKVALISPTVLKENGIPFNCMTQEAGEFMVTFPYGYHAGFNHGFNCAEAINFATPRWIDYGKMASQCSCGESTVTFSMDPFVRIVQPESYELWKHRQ
Coupling enz = inhibits coupling enzyme system, counter-screen for aldolase hits | coupling enzyme system counterscreen, AmpLite Red fluorescence | activity change, negative = inhibition, % at 58.2 µM, hits read low | 0.67% of 290,000 active | AID 2472; in the data active = activity change below about -30%
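Counterscreen lacking aldolase: glyceraldehyde-3-phosphate coupling-enzyme reagent preincubated 10 min at RT with compound (at 57.5 uM final), then substrate/coupling system with AmpLite Red added; fluorescence read at 525/598 nm after 20 min RT.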
Tau fluor counter = counter-screen for tau fibril formation inhibitors; Potency, µM (series often up to 57.7 µM), without a hit: at the highest dose activity change, negative = decrease; tau K18 P301L (four-repeat tau fragment) Alexa594 fluorescence, heparin fibrillization; 0.93% of 280,000 active; also: potency is read from the fitted curve at half-maximal effect; nearly all actives have a fitted effect of over 55% in size
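Human K18 P301L tau (15 uM unlabeled plus 0.24 uM Alexa 594-labeled, final) in 100 mM sodium acetate pH 7 was mixed with compound and 20 uM heparin and incubated 6 hr at 37 C.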
Active calls of the source: *; ? = inconclusive; · = no result given; [ ] = dose if it differs, or a comment. Most compounds without a hit are left out; they make up all but 5.3% or so of the library. Unless noted, calls follow the shape of the dose curve; as a rule, active = well fitted curve in the direction sought with a large enough effect; inconclusive = small, poorly fitted or top-dose-only effect, or another doubt; inactive = no such curve, though single readings can be large; an effect the other way counts as inactive or inconclusive. Unless noted, % is scaled to controls: 0 for no effect and ±100 for the full control effect.

SMILES	Tau fibril ThT	Tau fibril FP	Sfp inh	KDM4E inh	Coupling enz	Tau fluor counter
CC(C)c1ccc(NC(=S)NCc2ccc3c(c2)OCO3)cc1	-12.3%	-11.5%	3.6%	0.2%	0.3	?
COC(=O)C1=C2SC(C)C(=O)N2C(N)=C(C#N)C1c1ccc(OC)c(OC)c1 (centres undefined)	?	-2.6%	35.5µM*	-17.5%	1.6	-6.1%
NC(=S)NNC(=S)Nc1ccccc1	-10.0%	-11.7%	10µM*	-13.2%	-0.5	-2.3%
Cc1ccc(-n2nc(C(=O)N(C)c3ccc(C)c(C)c3)c3c4ccccc4n(C)c3c2=O)cc1	-4.6%	-6.5%	·	·	·	-8.1%
COc1ccc(NC(=O)CN2CCN(Cc3ccccc3)CC2)cc1	·	·	6.0%	·	-0.7	·
Cn1c(CNc2ccccc2O)nc2ccccc21	?	-2.8%	44.7µM*	?	-9.2	?
CCOC(=O)c1c(NC(=O)C(=O)N/N=C/c2ccccc2O)sc2c1CCCCC2	-12.4%	0.0%	3.9%	31.6µM*	1.1	-9.9%
O=C(CCC(=O)Nc1ccccc1Cl)N/N=C/c1ccccc1	-5.6%	-1.6%	-2.4%	-1.5%	-47.0*	-6.5%
Cc1cccc(-c2ocnc2C(=O)Nc2ccccc2NC(=O)c2ccccn2)c1	·	·	44.7µM*	·	-1.0	·
CCC[C@H](NC(=O)[C@H](CC(C)C)N(C)C(=O)CNC(=O)[C@@H](NC(=O)[C@H](Cc1ccccc1)NC(=O)[C@H](CCCCN)NC(=O)[C@@H](N)CC(=O)O)C(C)C)C(N)=O	·	·	3.1%	·	1.0	·
Cc1ccc(S(=O)(=O)N2CCN(CC(=O)N/N=C/c3ccc(C)o3)CC2)cc1	-3.1%	1.1%	14.9%	3.5%	1.7	-3.2%
CC(C)NC(=O)c1onc(CSc2ccc(F)cc2)c1C(=O)O	5.9%	-7.3%	-7.6%	-0.8%	7.7	-0.3%
COc1cccc(Nc2nc3ccc(OC)cc3s2)c1	12.6µM*	6.8%	-7.4%	1.7%	-5.8	12.6µM*[quencher]
Clc1ccc2c(c1)c1cc(Cl)ccc1n2CN1CCOCC1	?	12.6µM*	-18.1%	1.6%	-0.8	?
Cc1ccc(NC(=O)Cn2c(=S)[nH]c3ccccc32)cc1	?	0.0%	44.7µM*	2.8%	0.7	-13.7%
Cc1ccc(NC(=O)Cn2c(=O)c(C(F)(F)F)nc3ccccc32)c(C)c1	10.3%	-4.6%	·	·	·	9.2%
COc1ccccc1NC(=S)c1ccccc1	-16.8%	-2.6%	31.6µM*	5.0%	1.3	-4.4%
CCCCCC(=O)NNC1CC(=O)N(c2ccccc2)C1=O (centres undefined)	-5.8%	-6.8%	13.7%	2.1%	-1.2	-7.2%
COc1cc(OC)c(C(=O)/C=C/c2ccccc2)c(O)c1O	12.6µM*	5.0%	-20.7%	-7.2%	5.8	-27.9%
Cc1cc(N2CCOCC2)nc2ccc(NC(=S)NCc3ccc4c(c3)OCO4)cc12	?	?	7.6%	?	0.9	14.1µM*[quencher]
C/C=C/C=C\C(=O)Nc1cccc(C2=NOC3(C2)C[C@@H](C(N)=O)N(C(=O)/C(C)=C/C)C3)c1 (some centres undefined)	-14.7%	4.1%	25.1µM*	-1.5%	-2.2	0.8%
c1cncc(CNc2cc(-c3ccoc3)ncn2)c1	·	·	56.2µM*	·	-2.5	·
COc1ccc(/C=N/Nc2nnc(-c3ncc[nH]3)c3ccccc23)cc1	?	5.9%	-4.3%	-4.2%	1.9	-21.2%
C[C@@H](c1ccccc1)N1C(=O)[C@H]2[C@@H]3[C@H](O)C=CC(=O)[C@H]3CC[C@H]2C1=O	-11.2%[11.5 µM]	-0.5%[11.6 µM]	6.4%	·	-0.1	-3.1%[11.6 µM]
COc1ccc(/C=N/NC(=O)c2ccccc2O)cc1Cn1cc([N+](=O)[O-])cn1	-20.9%	0.7%	-14.1%	?	2.1	-19.7%
COc1ccc(N/C(=C(/C(Cl)=C(Cl)Cl)[N+](=O)[O-])n2nnc3ccccc32)cc1OC	14.1µM*	?	20µM*	?	-29.1	?
CCOCCCNc1nc2c(C)cccn2c(=O)c1/C=C1\SC(=S)N(C(C)CC)C1=O (centres undefined)	?	22.4µM*	2.6%	-10.7%	-7.2	-0.7%
C=CC1=C2C=C(C3CC3)N(CC3CC3)C=C2C(=O)C(C)(OC(=O)c2ccco2)C1=O (centres undefined)	-15.5%[11.5 µM]	-1.3%[11.6 µM]	-6.8%	-20.0%[11.4 µM]	-30.5*	-3.3%[11.6 µM]
Cc1noc(-c2ccc(N3CCCCC3)c([N+](=O)[O-])c2)n1	9.9%	-9.6%	·	·	·	-13.4%
